Of roughly 8,800 targets only a part is listed; those with a hit were picked by preference. About 0.5% of all pairs of compound and target were hits.
Tests used:
Experiment in all cases: log2 fold change, soluble protein after heating vs DMSO (PISA); higher = thermal stabilisation; K562 lysate, 10 uM; active = over 0.2 and 3.5 SD of the protein, either way, in both replicates (recomputed)
[1] = compound: Cc1cn(-c2cc(NC(=O)c3ccc(C)c(Nc4nccc(-c5cccnc5)n4)c3)cc(C(F)(F)F)c2)cn1 [nilotinib]
In short: (§1)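 Dounce homogenisation of K562 pellets in PBS pH 7.4 with 1 mM MgCl2 produced a crude extract, used at 1 mg/mL protein. Exposure to 10 μM compound lasted 30 min, and aliquots were then heated for 3 min across 48°C-58°C, pooled and brought to 0.5% NP-40 at 4°C. The supernatant after 21,000xg for 90 min was quantified by TMTpro 16plex LC-MS/MS with channel sums equalised. Duplicate values are given as log-two fold change in thermal stability relative to solvent controls.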

[2] = compound: Cc1nc(Nc2n[nH]c3c2CN(C(=O)N[C@H](CN(C)C)c2ccccc2)C3(C)C)c2sccc2n1
In short: as §1

[3] = compound: Cc1nc(Nc2ncc(C(=O)Nc3c(C)cccc3Cl)s2)cc(N2CCN(CCO)CC2)n1 [dasatinib]
In short: as §1

[4] = compound: Cc1ncc(-c2ccnc(Nc3ccc(S(C)(=O)=O)cc3)n2)n1C(C)C
In short: as §1

[5] = compound: Cn1cc(-c2ccc3c(c2)CCN3C(=O)Cc2cccc(C(F)(F)F)c2)c2c(N)ncnc21
In short: as §1

[6] = compound: Cn1cc(CNCC2CCN(c3ncc(C(=O)NO)cn3)CC2)c2ccccc21 [quisinostat]
In short: as §1

[7] = compound: Cn1cncc1[C@@](N)(c1ccc(Cl)cc1)c1ccc2c(c1)c(-c1cccc(Cl)c1)cc(=O)n2C [tipifarnib]
In short: as §1

[8] = compound: NC(=O)Nc1cc(-c2cccc(F)c2)sc1C(=O)N[C@H]1CCCNC1
In short: as §1

[9] = compound: NC(=O)c1cnc(N[C@@H]2CCCC[C@@H]2N)nc1Nc1cccc(-n2nccn2)c1
In short: as §1

[10] = compound: NC1(c2ccc(-c3nc4ccn5c(=O)[nH]nc5c4cc3-c3ccccc3)cc2)CCC1
In short: as §1

[11] = compound: NCC(=O)Nc1ccc(-n2nc(C(F)(F)F)cc2-c2ccc3c(ccc4ccccc43)c2)cc1
In short: as §1

[12] = compound: O=C(CCCCCCC(=O)Nc1ccccc1)NO [vorinostat]
In short: as §1

[13] = compound: O=C(O)c1ccc2c(c1)nc(Nc1cccc(Cl)c1)c1ccncc12 [silmitasertib]
In short: as §1

[14] = compound: O=C1NC(=O)C(c2cnc3ccccn23)=C1c1cn2c3c(cc(F)cc13)CN(C(=O)N1CCCCC1)CC2
In short: as §1

[15] = compound: c1cn2cc(-c3ccc4cn[nH]c4c3)nc(Nc3ccc(N4CCOCC4)cc3)c2n1 [entospletinib]
In short: as §1

Measured: log2 fold change

UBAP2L isoform 5 (UniProt Q14157)
UniProt Q14157, sequence (Q14157 whole entry, looked up): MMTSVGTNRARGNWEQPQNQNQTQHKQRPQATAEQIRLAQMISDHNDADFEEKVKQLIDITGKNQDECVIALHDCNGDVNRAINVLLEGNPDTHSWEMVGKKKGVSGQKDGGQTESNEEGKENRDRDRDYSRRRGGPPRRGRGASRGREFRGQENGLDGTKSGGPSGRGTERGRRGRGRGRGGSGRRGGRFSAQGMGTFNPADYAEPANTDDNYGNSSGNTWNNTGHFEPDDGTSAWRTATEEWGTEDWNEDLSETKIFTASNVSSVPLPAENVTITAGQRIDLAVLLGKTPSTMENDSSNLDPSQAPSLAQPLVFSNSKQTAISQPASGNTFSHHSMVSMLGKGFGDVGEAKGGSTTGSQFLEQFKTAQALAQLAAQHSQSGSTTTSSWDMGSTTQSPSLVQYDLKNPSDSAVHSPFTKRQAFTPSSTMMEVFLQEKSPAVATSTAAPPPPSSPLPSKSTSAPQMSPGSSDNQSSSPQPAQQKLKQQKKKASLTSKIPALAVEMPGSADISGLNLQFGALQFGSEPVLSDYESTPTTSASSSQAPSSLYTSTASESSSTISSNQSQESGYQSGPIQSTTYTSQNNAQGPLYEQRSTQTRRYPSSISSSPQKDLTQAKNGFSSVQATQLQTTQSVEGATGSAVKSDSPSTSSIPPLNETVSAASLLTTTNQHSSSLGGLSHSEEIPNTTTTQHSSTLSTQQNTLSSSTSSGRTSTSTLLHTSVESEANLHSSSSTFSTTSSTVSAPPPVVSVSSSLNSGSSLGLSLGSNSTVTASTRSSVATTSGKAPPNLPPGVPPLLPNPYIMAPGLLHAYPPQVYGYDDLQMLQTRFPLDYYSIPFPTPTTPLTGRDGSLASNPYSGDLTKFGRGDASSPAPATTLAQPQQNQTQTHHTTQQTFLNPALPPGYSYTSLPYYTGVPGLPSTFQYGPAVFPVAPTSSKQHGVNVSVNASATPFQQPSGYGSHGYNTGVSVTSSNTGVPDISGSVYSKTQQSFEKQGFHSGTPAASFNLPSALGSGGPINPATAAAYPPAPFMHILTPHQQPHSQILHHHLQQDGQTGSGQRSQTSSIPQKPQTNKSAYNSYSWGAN
inactive: [1] -0.141 | [2] 0.015 | [3] -0.035 | [4] 0.055 | [5] -0.058 | [6] 0.024 | [7] -0.106 | [8] 0.048 | [9] 0.01 | [10] 0.02 | [11] 0.013 | [12] 0.126 | [13] -0.037 | [14] -0.018 | [15] -0.042

TUBA4A (UniProt P68366)
UniProt P68366, sequence (P68366 whole entry, looked up): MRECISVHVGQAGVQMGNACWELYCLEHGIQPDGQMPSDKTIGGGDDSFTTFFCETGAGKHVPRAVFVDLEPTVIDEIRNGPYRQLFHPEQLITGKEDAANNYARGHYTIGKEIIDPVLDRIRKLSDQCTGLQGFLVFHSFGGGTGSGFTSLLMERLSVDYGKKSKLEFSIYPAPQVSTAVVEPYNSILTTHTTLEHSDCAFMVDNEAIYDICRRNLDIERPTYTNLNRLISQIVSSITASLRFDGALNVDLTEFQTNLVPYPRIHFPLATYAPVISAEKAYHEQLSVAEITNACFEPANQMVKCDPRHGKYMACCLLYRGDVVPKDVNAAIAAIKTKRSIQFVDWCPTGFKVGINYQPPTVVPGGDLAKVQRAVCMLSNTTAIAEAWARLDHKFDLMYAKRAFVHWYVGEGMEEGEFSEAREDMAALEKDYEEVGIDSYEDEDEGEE
inactive: [1] 0.036 | [2] -0.024 | [3] -0.09 | [4] -0.009 | [5] 0.02 | [6] -0.024 | [7] -0.012 | [8] 0.034 | [9] 0.022 | [10] -0.003 | [11] 0.066 | [13] 0.077 | [14] 0.051 | [15] -0.045
active: [12] -0.736

UBTF (UniProt P17480)
UniProt P17480, sequence (P17480 whole entry, looked up): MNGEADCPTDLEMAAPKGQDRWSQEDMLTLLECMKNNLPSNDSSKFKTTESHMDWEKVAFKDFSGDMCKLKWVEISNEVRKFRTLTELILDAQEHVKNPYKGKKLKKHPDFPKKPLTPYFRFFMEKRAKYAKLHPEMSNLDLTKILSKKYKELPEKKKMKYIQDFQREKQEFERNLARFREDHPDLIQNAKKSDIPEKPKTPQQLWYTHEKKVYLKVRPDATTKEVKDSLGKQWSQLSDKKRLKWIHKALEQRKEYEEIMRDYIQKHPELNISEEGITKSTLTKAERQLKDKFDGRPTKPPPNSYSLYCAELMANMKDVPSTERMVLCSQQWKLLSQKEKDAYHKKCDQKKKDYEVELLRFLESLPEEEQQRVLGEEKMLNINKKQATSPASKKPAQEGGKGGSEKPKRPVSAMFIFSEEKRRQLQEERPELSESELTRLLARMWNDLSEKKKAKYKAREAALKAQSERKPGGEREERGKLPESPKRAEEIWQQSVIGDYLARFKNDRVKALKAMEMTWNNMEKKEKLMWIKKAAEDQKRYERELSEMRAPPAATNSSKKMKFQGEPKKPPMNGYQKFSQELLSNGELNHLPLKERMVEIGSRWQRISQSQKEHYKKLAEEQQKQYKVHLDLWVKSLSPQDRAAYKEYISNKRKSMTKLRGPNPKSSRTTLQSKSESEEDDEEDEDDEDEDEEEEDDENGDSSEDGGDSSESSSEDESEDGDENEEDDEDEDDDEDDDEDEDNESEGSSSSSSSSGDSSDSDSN
active: [12] -0.315
inactive: [1] 0.001 | [2] 0.031 | [3] -0.021 | [4] -0.039 | [5] 0.004 | [6] 0 | [7] 0.015 | [8] 0.044 | [9] -0.01 | [10] -0.042 | [11] -0.045 | [13] 0.044 | [14] -0.012 | [15] 0.032

TRADD (UniProt Q15628)
UniProt Q15628, sequence (Q15628 whole entry, looked up): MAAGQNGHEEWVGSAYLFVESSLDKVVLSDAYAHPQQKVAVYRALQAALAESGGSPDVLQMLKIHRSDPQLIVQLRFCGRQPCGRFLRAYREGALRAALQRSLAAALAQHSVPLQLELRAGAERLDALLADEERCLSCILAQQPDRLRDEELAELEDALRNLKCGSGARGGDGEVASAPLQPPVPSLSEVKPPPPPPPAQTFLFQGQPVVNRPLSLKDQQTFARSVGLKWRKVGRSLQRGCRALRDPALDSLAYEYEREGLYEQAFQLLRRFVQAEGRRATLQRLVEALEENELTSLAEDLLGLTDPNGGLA
inactive: [1] 0.009 | [2] -0.02 | [3] 0.065 | [4] -0.013 | [5] -0.002 | [6] -0.018 | [7] 0.053 | [8] 0.044 | [9] 0.01 | [10] 0.041 | [11] 0.034 | [12] -0.284 | [13] 0.021 | [14] -0.029 | [15] 0.059

TUBA1B (UniProt P68363)
UniProt P68363, sequence (P68363 whole entry, looked up): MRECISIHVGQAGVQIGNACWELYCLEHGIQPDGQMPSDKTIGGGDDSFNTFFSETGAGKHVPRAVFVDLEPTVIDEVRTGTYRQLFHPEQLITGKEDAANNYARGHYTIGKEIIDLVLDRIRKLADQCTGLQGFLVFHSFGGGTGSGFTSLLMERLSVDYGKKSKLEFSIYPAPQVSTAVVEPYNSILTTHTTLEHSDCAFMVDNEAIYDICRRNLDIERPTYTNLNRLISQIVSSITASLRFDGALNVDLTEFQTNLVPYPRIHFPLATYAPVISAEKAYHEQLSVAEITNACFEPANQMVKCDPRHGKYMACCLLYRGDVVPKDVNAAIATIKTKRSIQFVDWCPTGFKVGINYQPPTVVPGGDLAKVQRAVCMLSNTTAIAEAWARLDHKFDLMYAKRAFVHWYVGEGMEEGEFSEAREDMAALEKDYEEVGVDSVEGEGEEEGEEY
inactive: [1] -0.043 | [2] -0.009 | [3] -0.051 | [4] -0.036 | [5] 0.01 | [6] -0.021 | [7] 0.002 | [8] 0.041 | [9] 0.002 | [10] -0.013 | [11] -0.005 | [13] 0.018 | [14] 0.026 | [15] 0.01
active: [12] -0.66

UBE2L6 (UniProt O14933)
UniProt O14933, sequence (O14933 whole entry, looked up): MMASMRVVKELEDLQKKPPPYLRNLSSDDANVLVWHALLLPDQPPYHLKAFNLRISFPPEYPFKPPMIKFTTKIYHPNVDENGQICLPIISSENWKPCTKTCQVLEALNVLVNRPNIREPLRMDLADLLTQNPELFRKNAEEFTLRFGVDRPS
inactive: [1] 0.038 | [2] -0.139 | [3] -0.018 | [4] 0.036 | [5] -0.055 | [6] 0.024 | [7] 0.043 | [8] -0.032 | [9] -0.002 | [10] -0.096 | [11] -0.071 | [13] 0.037 | [14] 0 | [15] -0.011
active: [12] -0.477

THEMIS2 (UniProt Q5TEJ8)
UniProt Q5TEJ8, sequence (Q5TEJ8 whole entry, looked up): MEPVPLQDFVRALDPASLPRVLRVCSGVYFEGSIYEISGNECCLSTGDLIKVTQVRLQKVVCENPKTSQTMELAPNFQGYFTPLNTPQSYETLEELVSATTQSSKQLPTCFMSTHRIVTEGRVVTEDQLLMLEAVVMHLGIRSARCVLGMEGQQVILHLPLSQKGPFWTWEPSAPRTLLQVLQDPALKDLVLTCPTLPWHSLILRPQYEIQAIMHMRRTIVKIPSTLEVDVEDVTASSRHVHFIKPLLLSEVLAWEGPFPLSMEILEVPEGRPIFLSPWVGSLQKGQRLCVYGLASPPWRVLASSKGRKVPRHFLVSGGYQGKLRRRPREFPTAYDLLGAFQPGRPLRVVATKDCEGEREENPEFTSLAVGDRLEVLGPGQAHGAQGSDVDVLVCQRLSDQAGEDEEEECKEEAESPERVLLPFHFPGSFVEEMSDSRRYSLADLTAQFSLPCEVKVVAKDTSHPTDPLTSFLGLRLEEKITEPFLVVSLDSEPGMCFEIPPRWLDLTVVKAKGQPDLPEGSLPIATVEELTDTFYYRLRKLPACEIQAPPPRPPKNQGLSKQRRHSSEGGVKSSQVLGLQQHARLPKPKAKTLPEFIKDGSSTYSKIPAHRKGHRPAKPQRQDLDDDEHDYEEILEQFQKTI
inactive: [1] -0.096 | [2] 0.06 | [3] -0.092 | [4] -0.144 | [5] 0.059 | [6] 0.03 | [7] -0.039 | [8] 0.051 | [9] 0.095 | [10] 0.019 | [11] -0.029 | [13] 0.069 | [14] 0.059 | [15] -0.007
active: [12] -0.315

TTC12 isoform 2 (UniProt Q9H892)
UniProt Q9H892, sequence (Q9H892 whole entry, looked up): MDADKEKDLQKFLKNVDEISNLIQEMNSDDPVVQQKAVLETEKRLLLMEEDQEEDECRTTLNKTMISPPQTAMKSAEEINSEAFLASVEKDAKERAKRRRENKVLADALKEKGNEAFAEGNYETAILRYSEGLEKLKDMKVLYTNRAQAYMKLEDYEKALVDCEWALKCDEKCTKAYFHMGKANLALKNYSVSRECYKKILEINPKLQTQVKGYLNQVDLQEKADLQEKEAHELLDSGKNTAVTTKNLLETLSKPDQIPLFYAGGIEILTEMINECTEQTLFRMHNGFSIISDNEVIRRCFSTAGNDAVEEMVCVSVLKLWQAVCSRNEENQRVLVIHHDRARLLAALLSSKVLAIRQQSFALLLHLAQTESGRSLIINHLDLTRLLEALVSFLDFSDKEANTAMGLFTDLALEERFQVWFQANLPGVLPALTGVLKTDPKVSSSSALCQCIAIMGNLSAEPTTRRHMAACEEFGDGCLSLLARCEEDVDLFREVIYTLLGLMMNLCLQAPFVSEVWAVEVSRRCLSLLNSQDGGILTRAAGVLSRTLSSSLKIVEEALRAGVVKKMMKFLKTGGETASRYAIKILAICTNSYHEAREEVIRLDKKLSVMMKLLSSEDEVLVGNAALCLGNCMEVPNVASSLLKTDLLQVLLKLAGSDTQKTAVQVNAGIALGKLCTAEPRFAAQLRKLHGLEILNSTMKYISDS
inactive: [1] -0.128 | [2] -0.073 | [3] -0.143 | [4] 0.018 | [5] 0.004 | [6] 0.033 | [7] 0.075 | [8] 0.007 | [9] -0.041 | [10] -0.073 | [11] -0.01 | [12] -0.163 | [13] 0.078 | [14] -0.058 | [15] -0.03

Reference: the supplement of paper PMC10849652
